USP2a block = inhibitors of human ubiquitin-specific protease USP2a | O75604 | USP2 core, Ub-CHOP2 coupled fluorogenic reporter, 485/531 | Potency, µM (series often up to 38.3 µM), for inactives: at the highest dose activity change, negative = inhibition, usual class: inhibitors | 330,000 compounds, 0.01% hits;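 further: potency means the concentration at half of the fitted maximal effect; plate controls were DMSO wells for no effect and full inhibition by NEM control for full effect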
Target sequence (O75604 whole entry, looked up): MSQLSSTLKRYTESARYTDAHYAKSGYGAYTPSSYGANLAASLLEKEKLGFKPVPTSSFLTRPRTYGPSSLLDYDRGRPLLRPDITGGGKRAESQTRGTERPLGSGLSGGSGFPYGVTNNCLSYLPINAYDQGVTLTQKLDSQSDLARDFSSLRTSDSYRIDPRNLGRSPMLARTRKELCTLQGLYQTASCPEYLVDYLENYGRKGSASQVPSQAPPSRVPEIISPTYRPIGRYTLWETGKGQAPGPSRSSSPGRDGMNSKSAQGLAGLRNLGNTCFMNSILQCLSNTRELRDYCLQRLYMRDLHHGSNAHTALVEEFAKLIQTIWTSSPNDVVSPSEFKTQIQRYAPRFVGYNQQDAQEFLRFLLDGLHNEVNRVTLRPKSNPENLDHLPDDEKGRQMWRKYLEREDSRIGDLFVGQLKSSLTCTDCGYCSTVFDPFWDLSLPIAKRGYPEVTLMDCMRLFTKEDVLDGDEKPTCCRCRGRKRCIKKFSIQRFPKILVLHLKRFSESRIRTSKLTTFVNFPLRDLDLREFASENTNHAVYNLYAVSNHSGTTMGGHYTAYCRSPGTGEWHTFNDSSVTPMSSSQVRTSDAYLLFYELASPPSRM
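USP2 core (10nM final) preincubated 30min RT with compound in 20mM Tris-HCl pH 8.0, 2mM CaCl2, 2mM beta-mercaptoethanol, 0.05% CHAPS; 25nM Ub-CHOP2 plus 25nM reporter substrate added, fluorescence (Ex485/Em531) read after 60min.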
Six1-Eya2 inh = blocks human Six1 binding to Eya2; Q15475+O00167; AlphaScreen GST-Six1/His-Eya2 binding, biochemical; active compounds read low; activity change, % (no concentration beside the values); 360,000 compounds, 0.56% hits; AID 651725; in the data active means activity change below about -65%; inconclusive means mostly about -30% to -63%
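Compounds are tested against tagged Six1 and Eya2 proteins bridged by glutathione donor and nickel acceptor beads; after a one-hour incubation at 37 °C without light, AlphaScreen emission is recorded.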
CtBP-E1A inh = inhibitors of CtBP/E1A interaction; AlphaScreen GST-E1A/His-CtBP binding, 1536-well; active compounds read low; 340,000 compounds, 0.49% hits; AID 651724; activity change, % (test concentration not listed); in the data active means activity change below about -65%; inconclusive means mostly about -30% to -63%
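AlphaScreen with 125 nM GST-E1A and 125 nM His-CtBP (5X stocks) in Tris pH 8.0, 300 mM NaCl, BSA, Tween 20, TCEP. Compounds preincubated 2 h at 37 deg C, then glutathione donor/nickel acceptor beads added for 1 h at 37 deg C in dark.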
Eya2 inh = inhibitors of human Eya2 phosphatase activity; O00167; 330,000 compounds, 0.006% hits; Potency, µM (top dose mostly 76.9 µM), without a hit: at the top dose activity, negative = inhibition, hits mostly inhibitors; recombinant Eya2, OMFP fluorescence dephosphorylation (OMFP is methylfluorescein phosphate); AID 488837; further: potency means the concentration at half of the fitted maximal effect
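Eya2 protein (added as 0.2 uM solution) was preincubated with compound for 10 min at ambient temperature in 50 mM HEPES pH 7.5, 50 mM NaCl, 5 uM MgCl2, 0.05% BSA, 1 mM DTT. OMFP (added at 50 uM) then reacted 10 min; fluorescence read at 485/525 nm.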
uPA surface inh = cell surface uPA generation inhibition; cell surface uPA generation assay, qHTS; Potency, µM (doses to about 38.3 µM), for inactives: top-dose activity change, negative = inhibition, most hits filed as inhibitors; 330,000 compounds, 0.31% hits; AID 540303; active means well fitted inhibition curve with a large enough effect; inconclusive means small, poorly fitted or top-dose-only effect; inactive means no such curve, though single readings can be large or run the other way; tested in mouse RAW 264.7 cells; further: potency means the concentration at half of the fitted maximal effect; nearly all actives have a fitted effect of over 55% in size
L3MBTL1 inh = blocks human L3MBTL1. Q9Y468. AlphaScreen L3MBTL1–H3K9me1 peptide binding. Potency, µM (doses to about 57.1 µM), inactives show top-dose activity, negative = inhibition, actives largely listed as inhibitors. 230,000 compounds, 0.66% hits; further: potency means the concentration at half of the fitted maximal effect; nearly all actives have a fitted effect of over 60% in size
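Displacement of a biotinylated histone H3(1-15) peptide monomethylated at Lys9 (75 nM) from L3MBTL1 (50 nM) was measured by AlphaScreen after a 30 min room-temperature compound incubation; cefsulodin titration served as intraplate control.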
* marks the source's active call; other numbers are inactive results; u = inconclusive; x = not tested or not shown. Sampled rows, rich in hits. Any-hit rate of the full collection: about 1.2%. Unless noted, the call rests on the fitted dose curve; in most records, active means well fitted curve in the direction sought with a large enough effect; inconclusive means small, poorly fitted or top-dose-only effect, or another doubt; inactive means no such curve, though single readings can be large; an effect the other way counts as inactive or inconclusive. Unless noted, on the % scale 0 is the no-effect control and ±100 the full control effect.

SMILES | USP2a block | Six1-Eya2 inh | CtBP-E1A inh | Eya2 inh | uPA surface inh | L3MBTL1 inh
COCCN(C(=O)COC(=O)C1CCC(C(C)(C)C)CC1)c1c(N)n(Cc2ccccc2)c(=O)[nH]c1=O (centres undefined) | 0% | -1 | 3 | -20% | 10µM* | 11%
O=[N+]([O-])c1ccc(C2(O)CN(c3ccccc3)C3=[N+]2CCS3)cc1 (centres undefined) | 3% | -12 | -4 | -7% | 7% | -5%
CCOc1cc(CNc2ccc(N3CCOCC3)cc2)cc(Br)c1OCC | 0% | -27 | -67* | -19% | -19% | 32µM*
C#CCOCCOCCOCCNc1nc(N2CCN(C(=O)CCCCCCCCCCNC(=O)[C@H](CO)n3cc(CCCCCN)nn3)CC2)nc(N2CCN(C(=O)CCCCCCCCCCNC(=O)[C@H](CCCN=C(N)N)n3cc(C[C@@H](C)CC)nn3)CC2)n1 | u | x | x | -31% | x | -2%
NC(=S)N/N=C/c1cccc(/C=N/NC(N)=S)c1 | 0% | -17 | -14 | 2% | -2% | 5%
CN1CCN(S(=O)(=O)c2cccc(C(=O)Nc3cc(C(N)=O)cc(C(N)=O)c3)c2)CC1 | 1% | -66* | u | 10% | -2% | x
Cc1nc(N)sc1-c1csc(Nc2cc(N(C)C)ccc2Cl)n1 | x | -73* | u | x | x | x
O=C(CNC(=O)c1ccco1)Nc1ccc(F)cc1 | 3% | 2 | -96* | 10% | 3% | 7%
CCn1c(=O)c2sccc2n(CC(=O)NC2CCCCC2)c1=O | 4% | -3 | -3 | 8% | 2% | x
CCCn1c(NC(=S)Nc2ccccc2)nc2ccccc21 | 3% | -2 | 1 | 2% | 2% | u
CC1(NC(=O)CC[N+](C)(C)CCO)CS(=O)(=O)CC1S(=O)(=O)[O-] (centres undefined) | -4% | x | x | -1% | x | 13µM*
COc1cccc(NC(=O)C2C3C=CC4(O3)C2C(=O)N(CCCN2CCCCC2)C4C(=O)NC2CCCCC2)c1 (centres undefined) | 1% | -11 | 0 | 5% | -1% | x
CN1CCN(S(=O)(=O)c2cccc(C(=O)Nc3sccc3C(N)=O)c2)CC1 | 1% | -77* | -80* | -8% | -16% | -8%
CCCCC(=O)NC(c1ccc(Cl)cc1Cl)c1ccc2cccnc2c1O (centres undefined) | -1% | -29 | u | -14% | -13% | 2%
O=C(O)c1cccc(-c2ccc(/C=N/NC(=O)C3COc4ccccc4O3)o2)c1 (centres undefined) | -1% | -14 | -18 | 18% | 6% | u
O=C(Nc1ccon1)c1ccc(OC2CCCC2)cc1 | 7% | -9 | 4 | 0% | 10µM* | -1%
CC(C)CC(=O)NC(c1ccccc1Cl)c1c(O)ccc2ccccc12 (centres undefined) | 0% | -6 | -10 | 6% | -17% | -3%
COc1ccc(Nc2ccc(S(=O)(=O)N3CCCCC3)cc2[N+](=O)[O-])cc1OC | 3% | u | u | 2% | -8% | u
Cc1ccc2[nH]c(=O)c(C3C(C#N)=C(N)Oc4c3ccc3cccnc43)cc2c1 (centres undefined) | -10% | u | -92* | -7% | -9% | x
Cc1nn2c(-c3ccc(S(=O)(=O)N4CCN(CCO)CC4)o3)nnc2c2ccccc12 | 2% | u | -75* | 4% | u | x
Cc1ccc(S(=O)(=O)N2[C@H](CC(=O)c3ccccc3)OC[C@@H]2C(C)C)cc1 | x | 12 | -23 | x | x | x
Cc1ccc(/C=N/NC(=O)c2ccc3ccccc3c2)s1 | 2% | -3 | -5 | -13% | 4.5µM* | x
O=C(/C=C/c1ccccc1)Nc1ccc(Br)cn1 | 0% | 0 | 0 | 7% | 1.6µM* | -7%
NNC(=O)CSc1cccc2cccnc12 | -6% | -7 | 9 | -9% | -4% | -10%
O=C(NCc1ccccc1)c1cc(C2COCCN2C(=O)c2ccccc2)on1 (centres undefined) | x | 2 | 0 | x | x | x
SMILES | USP2a block | Six1-Eya2 inh | CtBP-E1A inh | Eya2 inh | uPA surface inh | L3MBTL1 inh
CCCCCC/C=N/Nc1nnc(Cc2ccc(OC)c(OC)c2)c(=O)[nH]1 | 3% | -74* | u | -11% | -10% | x
Cc1ccc2nc(C)c(C(=O)NN=C3CCCCCC3)n2c1 | 1% | -11 | 0 | 3% | 4.5µM* | 2%
O=C(NC1=NCCS1)C1CCN(S(=O)(=O)c2cc([N+](=O)[O-])ccc2Cl)CC1 | -18% | -19 | 6 | 2% | -8% | -94%
Cc1ccccc1Oc1cc(-n2ncc(Cl)c(Cl)c2=O)ncn1 | 1% | -18 | 2 | 7% | 2.2µM* | -1%
CC[C@]12CCCN3CCc4c(n(c5ccccc45)C(=O)C1)[C@@H]32 | -1% | -11 | -5 | 25% | 3.2µM* | -2%
Nc1ccc(C(=O)O)c(O)c1 | 11% | 0 | 0 | -10% | 22% | 5%
O=C(CSc1n[nH]c(-c2ccccn2)n1)Nc1ccccc1F | -3% | -92* | 1 | 1% | 3% | x
O=C(c1cccc(-n2cccc2)c1)N1CCN(S(=O)(=O)c2ccccc2)CC1 | 1% | u | -26 | 5% | -6% | 4.5µM*
CCc1ccc(S(=O)(=O)/N=C2\C=C(Nc3ccc(O)cc3)C(=O)c3ccccc32)cc1 | -2% | -70* | -89* | 0% | -3% | x
COCCNC(=O)CN1C(=O)c2cccc3cccc1c23 | 1% | 11 | 12 | 3% | -3% | 28%
CCCC(=O)NC(c1ccc(N(C)C)cc1)c1ccc2cccnc2c1O (centres undefined) | 0% | -69* | -92* | 10% | -17% | u
Cc1ccc2ccc3cccnc3c2n1 | x | u | -90* | x | -9% | x
COc1cc(NC(=O)CCn2c(=S)[nH]c3ccccc3c2=O)cc(OC)c1OC | x | 3 | 1 | x | x | x
O=C(O)CC12CC3CC(C1)CC(n1ncc(NCc4ccc5c(c4)OCO5)c(Cl)c1=O)(C3)C2 | 12% | x | x | u | x | x
S=c1[nH]nc(-c2cccnc2)n1/N=C/C=C/c1ccco1 | -1% | -4 | 3 | 4% | 10% | 22µM*
COc1c(OC)c(O)c2c(=O)cc(-c3c(O)cccc3O)oc2c1OC | 3% | -3 | 3 | -12% | 7.1µM* | -20%
CC(C)(C)C(=O)NNC(=O)C1CC1(c1ccccc1)c1ccccc1 (centres undefined) | -4% | -3 | 12 | 9% | 6% | x
CCC(=O)NC(Nc1c(C)n(C)n(-c2ccccc2)c1=O)C(Cl)(Cl)Cl (centres undefined) | 2% | -8 | x | -1% | 2% | 1%
COc1ccc(/C=N\NC(=O)c2cc(O)c(O)c(O)c2)cc1COc1ccc(C(=O)OCC(C)C)cc1 | u | -28 | x | u | -15% | x
Oc1cc(NCCc2cccnc2)cc2cccnc12 | -1% | x | x | -5% | u | 28µM*
CCOc1ccc(S(=O)(=O)N2CCN(C)CC2)cc1NC(=O)c1ccccc1F | 1% | -69* | 1 | 3% | -9% | x
COc1cc(NC(=O)NCC2CCN(Cc3ccccc3F)CC2)cc(OC)c1 | 4% | -5 | 0 | -1% | 2% | x
Oc1ccc(/C=N/N2CCOCC2)c(O)c1O | 3% | -6 | -17 | 10% | 2% | 14µM*
COc1cccc(/C=C/C(=O)NNC(=O)c2ccco2)c1OC | -1% | -2 | -1 | 2% | 2.8µM* | 10%

Bioassay records from PubChem.
